Here are results for 14 compounds from PubChem BioAssay.

As a reminder, the inhibition is the drop in the measured response relative to a control, in per cent.

Calls of active or inactive are those of the source.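 Rule for the calls, unless noted: active = inhibition of the reporter signal at or above 50%; inactive = inhibition below 50%.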

Test [1] in a line: inhibitors of TNFa-induced NFkB p65 translocation, primary screen, imaging, HUVEC, MLSMR starter and 10KST1 sets (AID 438;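 active = inhibition above 20% together with a positive visual image hit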;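 note: compound added about 3h40 before a 20 min TNFalpha stimulation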;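 for inhibition: signal is the nuclear over cytoplasmic p65 intensity ratio per well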). Conditions: HUVEC TNFa-induced p65 nuclear translocation; cell count: measured here: nuclei count (cytotoxicity indicator), at 2.08 µM; inhibition: at 2 µM, stronger effect = higher value, 0% TNFa-plus-vehicle, 100% no-TNFa wells.
The nature of test [2]: reduction of polyQ htt aggregates in cells – imaging, exon1htt(103Q)mCFP cells, high-content imaging, primary screen (AID 483;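 active = visual image review flags a hit and inhibition of aggregation exceeds 20%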;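 note: compound exposure lasted 3 days before fixation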;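 for nuclei count: percent of the per-plate median nuclei count of sample wells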). Conditions: exon1htt(103Q)mCFP cell line, aggregate imaging, at 2 µM; inhibition of aggregation: stronger effect = higher value; nuclei count: measured here: cell count, toxicity.
Test [3] is described as follows: endothelial E-selectin expression blockers – imaging, HUVEC, immunofluorescence, MLSMR starter and 10KST1 sets, primary screen (AID 487;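 active = visually confirmed hit in the image check and inhibition above 20%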;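 for inhibition: signal is fraction of cell area covered by stained E-selectin grains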;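 for nuclei count: 100% = median nuclei count of all wells on the same plate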). The note with it: HUVEC TNFalpha-induced E-selectin immunofluorescence imaging, at 2 µM; inhibition: stronger effect = higher value; nuclei count: measured here: cell number, toxicity.
Test [4] has as its target Voltage-gated potassium channel subunit beta-2 (Rattus norvegicus) (UniProt P62483). Put plainly: inhibitors of rat Kvbeta2 reductase activity – biochemical, NADPH fluorescence, primary screen (AID 622;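 active = fluorescence slope higher than the sample average by over 3 SD, cut at about -0.22 in these data, passing the limit was not always enough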;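 note: slope of raw intensity against log time taken from 70 to 1610 s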). Conditions: recombinant KvBeta, 4-cyanobenzaldehyde reduction, at 10 µM, stronger effect = higher value.
The target is the same in test [5]. Put plainly: enhancers of rat Kvbeta2 NADPH turnover – biochemical, NADPH fluorescence, primary screen (AID 623;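 active = NADPH fluorescence slope more negative than the mean of all samples by about 3 SD, 99.7% confidence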;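 note: fluorescence intensity change per second fitted from 20 to 320 s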). The note with it: Recombinant KvBeta, NADPH fluorescence decrease slope, 10 min; at 10 µM; stronger effect = lower value.
The target of test [6] is Alpha-2C adrenergic receptor (Homo sapiens) (UniProt P18825). Put plainly: compounds altering alpha2C-coupled GIRK flux – cell-based, HEK293 alpha2C/GIRK1/2, thallium flux, primary screen (AID 624;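 active = fluorescence slope after compound addition differing from the mean of all screened samples at 99.7% confidence, in either direction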;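 note: slope of fluorescence ratio to pre-addition baseline per second over 15 to 24 s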). The note with it: thallium flux BTC fluorescence, at 10 µM, actives lie on both sides.
Sequence of Alpha-2C adrenergic receptor (Homo sapiens) (P18825 whole entry, looked up): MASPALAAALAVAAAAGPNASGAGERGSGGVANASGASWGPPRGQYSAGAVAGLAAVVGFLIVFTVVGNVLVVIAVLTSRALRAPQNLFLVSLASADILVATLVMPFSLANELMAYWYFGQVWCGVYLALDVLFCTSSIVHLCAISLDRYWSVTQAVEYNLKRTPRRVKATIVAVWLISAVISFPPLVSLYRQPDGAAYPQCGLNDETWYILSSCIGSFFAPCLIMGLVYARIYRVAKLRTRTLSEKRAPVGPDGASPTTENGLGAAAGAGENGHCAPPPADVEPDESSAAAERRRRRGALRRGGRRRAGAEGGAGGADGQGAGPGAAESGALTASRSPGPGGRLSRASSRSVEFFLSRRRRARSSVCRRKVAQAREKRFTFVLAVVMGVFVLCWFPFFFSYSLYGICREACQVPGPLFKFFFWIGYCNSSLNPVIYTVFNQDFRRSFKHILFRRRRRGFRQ
A short description of test [7]: blockers of RIG-like receptor reporter activation – cell-based, Sendai virus stimulus, luciferase, 10K MLSCN set, TLR/RLR signaling modifier project, primary screen (AID 602276;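 active = inhibition at or above 50% at 10 µM; inactive = inhibition below 50%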;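 note: firefly luciferase from ISG56 promoter only with Renilla not read in this screen; 0% = Sendai virus plus DMSO and 100% = medium plus DMSO without virus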). The note with it: HEK293 RL24 IRF3 luciferase reporter, at 10 µM, stronger effect = higher value. For orientation: In a reporter assay the amount or activity of a reporter protein is the signal.
The nature of test [8]: TLR3 IRF3 reporter activation blockers – cell-based, poly I:C stimulus, luciferase, 10K MLSCN set, primary screen (AID 602277). Conditions: HEK293-TLR3 RL24 IRF3 luciferase reporter, at 10 µM, stronger effect = higher value.

Sequence of Voltage-gated potassium channel subunit beta-2 (Rattus norvegicus) (P62483 whole entry, looked up): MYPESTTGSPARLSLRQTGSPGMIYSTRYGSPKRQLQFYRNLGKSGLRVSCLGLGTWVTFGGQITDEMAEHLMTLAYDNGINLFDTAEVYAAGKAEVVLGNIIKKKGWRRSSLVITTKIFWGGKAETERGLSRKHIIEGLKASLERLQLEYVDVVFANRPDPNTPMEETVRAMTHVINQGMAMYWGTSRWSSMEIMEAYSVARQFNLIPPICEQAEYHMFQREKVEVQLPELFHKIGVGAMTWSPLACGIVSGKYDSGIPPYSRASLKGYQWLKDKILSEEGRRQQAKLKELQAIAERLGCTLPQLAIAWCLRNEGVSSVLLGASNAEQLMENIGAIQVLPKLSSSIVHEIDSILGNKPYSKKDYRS

Consider `Cc1cccc(NC(=O)CC2NC3CCCCC3NC2=O)c1` (centres undefined), for which the cell count in test [1] came to 384. The inhibition is -4.8% (inactive) in test [1], 6.9% (inactive) in test [3], 13.5% (inactive) in test [7] and 14.2% (inactive) in test [8]. In addition, the inhibition of aggregation in test [2] is -8.2% (inactive). The nuclei count worked out at 81% in test [2] and 106% in test [3]. Further, the fluorescence slope in test [4] is -0.358 (inactive). For the same compound, the NADPH fluorescence slope in test [5] is -2.9e-05 (inactive). In addition, the slope in test [6] is 0.00297 (inactive).

`Cc1sc2ncnc(SCC(=O)N3CCCC3)c2c1C`: the cell count in test [1] is 369. Besides, the inhibition in test [1] was 3.5% (inactive); in test [3] it was -32.3% (inactive); in test [7], 8.17% (inactive); in test [8], 6.41% (inactive). For the same compound, in test [2], the inhibition of aggregation is -6.6% (inactive). For the same compound, the nuclei count in test [2] is 112%; in test [3], 108%. Moreover, in test [4], the fluorescence slope was -0.433 (inactive). The NADPH fluorescence slope in test [5] is -0.000107 (inactive). Besides, the slope in test [6] was 0.00701 (inactive).

Regarding `Cc1cc(C)cc(NC(=O)c2nnn(Cc3cc(C)ccc3C)c2N)c1`, the cell count in test [1] was 598. For the same compound, the inhibition in test [1] was 8.7% (inactive); in test [3] it was -5.5% (inactive); in test [7] it was 44.9% (inactive); in test [8], 14.5% (inactive). The inhibition of aggregation in test [2] was -15.9% (inactive). Besides, the figures for the nuclei count in test [2] and in test [3] were 90.3% and 125%, respectively. Besides, in test [4], the fluorescence slope was -0.564 (inactive). Also, the NADPH fluorescence slope in test [5] is -3.4e-05 (inactive). Besides, in test [6], the slope was 0.00689 (inactive).

With `Cc1cc(C(=O)CSc2nc3ccccc3n2CCC#N)c(C)n1Cc1cccs1`, the cell count in test [1] stood at 440. The inhibition in test [1] is 10.6% (inactive); in test [3] it was -412% (inactive); in test [7], 20.7% (inactive); in test [8], -7.47% (inactive). The inhibition of aggregation in test [2] is -70.3% (inactive). In addition, the figures for the nuclei count in test [2] and in test [3] were 102% and 158%, respectively. Moreover, the fluorescence slope in test [4] is -0.32 (inactive). In test [5], the NADPH fluorescence slope is -4.6e-05 (inactive). Further, the slope in test [6] was 0.00574 (inactive).

With `Cc1ccccc1OCc1nc2ccccc2c(=O)n1/N=C/c1ccco1`, in test [1], the cell count worked out at 373. The inhibition in test [1] was -13.1% (inactive); in test [3], -47.5% (inactive); in test [7], -5.07% (inactive); in test [8], -33% (inactive). In test [2], the inhibition of aggregation is 4% (inactive). Further, the nuclei count was determined as 57.5% in test [2] and 85.3% in test [3]. The fluorescence slope in test [4] is -0.46 (inactive). The NADPH fluorescence slope in test [5] is -4.6e-05 (inactive). Also, the slope in test [6] is 0.00374 (inactive).

Turning to `O=C(CSc1nc2ccccc2o1)NC(=O)NCc1ccco1`, in test [1], the cell count came to 342. Moreover, the inhibition in test [1] is -1.8% (inactive); in test [3], -31.1% (inactive); in test [7], -2.31% (inactive); in test [8] it was 12.3% (inactive). In addition, the inhibition of aggregation in test [2] is -12.3% (inactive). The values for the nuclei count in test [2] and in test [3] were 94.8% and 112%, respectively. The fluorescence slope in test [4] is -0.333 (inactive). Moreover, in test [5], the NADPH fluorescence slope was -3.3e-05 (inactive). Moreover, the slope in test [6] is 0.00371 (inactive).

Regarding `CN(C)S(=O)(=O)c1ccc(C(=O)N2CCCC2c2nc3ccccc3s2)cc1` (centres undefined), the cell count in test [1] was found to be 475. Also, the inhibition in test [1] was -9.4% (inactive); in test [3] it was -82.5% (inactive); in test [7], -17.9% (inactive); in test [8], -7.19% (inactive). Moreover, in test [2], the inhibition of aggregation was 4% (inactive). The nuclei count came out at 97.5% in test [2] and 102% in test [3]. For the same compound, the fluorescence slope in test [4] is -0.524 (inactive). Further, in test [5], the NADPH fluorescence slope was 1.6e-05 (inactive). Also, the slope in test [6] is 0.0053 (inactive).

On to `O=C(O)c1cccc(COCC(F)(F)C(F)F)c1`, for which, in test [1], the cell count was determined as 714. Further, the inhibition in test [1] was -9% (inactive); in test [3] it was -16.8% (inactive); in test [7] it was 5.99% (inactive); in test [8] it was 5.49% (inactive). Also, the inhibition of aggregation in test [2] was 17.2% (inactive). The nuclei count is 101% in test [2] and 102% in test [3]. In test [4], the fluorescence slope is -0.497 (inactive). Moreover, the NADPH fluorescence slope in test [5] was -4.4e-05 (inactive). The slope in test [6] is 0.00506 (inactive).

For `Cc1ccc(S(=O)(=O)CC2CSc3nnc(C)c(=O)n32)cc1` (centres undefined), the cell count in test [1] stood at 432. Besides, the inhibition in test [1] is -3.3% (inactive); in test [3], -36.1% (inactive); in test [7] it was 12.3% (inactive); in test [8] it was 31.9% (inactive). Besides, the inhibition of aggregation in test [2] is 3.8% (inactive). The nuclei count in test [2] worked out at 91.3%; in test [3], 173%. The fluorescence slope in test [4] was -0.38 (inactive). Moreover, the NADPH fluorescence slope in test [5] is -5.3e-05 (inactive). Moreover, in test [6], the slope was 0.00213 (inactive).

For the compound `CCOC(=O)c1cc2ccc(OC)c(OC)c2c(=O)s1`, in test [1], the cell count stood at 452. Also, the inhibition in test [1] is 4.9% (inactive); in test [3] it was 36.3% (inactive); in test [7] it was -11.9% (inactive); in test [8] it was -12.5% (inactive). In addition, the inhibition of aggregation in test [2] was -3.4% (inactive). The values for the nuclei count in test [2] and in test [3] were 102% and 108%, respectively. Besides, the fluorescence slope in test [4] was -0.396 (inactive). In addition, the NADPH fluorescence slope in test [5] was -2.4e-05 (inactive). Besides, the slope in test [6] was 0.00363 (inactive).

Regarding `COc1ccc(S(=O)(=O)N2CCCC2C(=O)Nc2ccc(O)cc2)cc1` (centres undefined), the cell count in test [1] worked out at 601. Moreover, the inhibition was 7.1% (inactive) in test [1], -23.4% (inactive) in test [3], 1.14% (inactive) in test [7] and 12.2% (inactive) in test [8]. The inhibition of aggregation in test [2] was -21.9% (inactive). In addition, the nuclei count was found to be 110% in test [2] and 111% in test [3]. Besides, the fluorescence slope in test [4] is -0.535 (inactive). For the same compound, the NADPH fluorescence slope in test [5] was -2e-05 (inactive). Moreover, the slope in test [6] is 0.00566 (inactive).

As to `Cc1cccc2c1N(CC(=O)OC(C)C)C(=O)C2=O`, the cell count in test [1] was 854. Besides, the inhibition was 0% (inactive) in test [1], -67.4% (inactive) in test [3], -2.09% (inactive) in test [7] and 29% (inactive) in test [8]. In addition, in test [2], the inhibition of aggregation is -1.4% (inactive). In addition, the figures for the nuclei count in test [2] and in test [3] were 105% and 121%, respectively. The fluorescence slope in test [4] is -0.612 (inactive). In test [5], the NADPH fluorescence slope is -6.4e-06 (inactive). Further, the slope in test [6] was 0.00621 (inactive).

Regarding `Cc1cccc(N2CCN(Cc3c(C)n(C)n(-c4ccccc4)c3=O)CC2)c1C`, in test [1], the cell count turned out to be 451. The inhibition was 0.5% (inactive) in test [1], -29.6% (inactive) in test [3], 13.4% (inactive) in test [7] and 18.5% (inactive) in test [8]. Moreover, in test [2], the inhibition of aggregation was 9.8% (inactive). Besides, the nuclei count in test [2] was 92.6%; in test [3] it was 124%. The fluorescence slope in test [4] was -0.465 (inactive). In test [5], the NADPH fluorescence slope was 5.9e-05 (inactive). Moreover, the slope in test [6] is 0.00748 (inactive).

As to `CC1(C)CC(=O)C(C=Nc2ccncc2)=C(O)C1`, the cell count in test [1] is 463. Besides, the inhibition in test [1] was 4.9% (inactive); in test [3], -42.3% (inactive); in test [7], -2.33% (inactive); in test [8] it was 10.3% (inactive). The inhibition of aggregation in test [2] was 3.3% (inactive). For the same compound, the nuclei count in test [2] worked out at 103%; in test [3] it was 120%. For the same compound, in test [4], the fluorescence slope is -0.607 (inactive). Further, the NADPH fluorescence slope in test [5] is 5e-06 (inactive). In addition, in test [6], the slope is 0.00629 (inactive).
